High-throughput results (PubChem BioAssay)
HEK293 tox – cytotoxic compounds in HEK 293 cells; HEK 293 viability, ATP luminescence (CellTiter-Glo), 48-72 h; Potency, µM (titrated, usually from 115 µM), for the others: top-dose activity change, negative = cytotoxicity, actives largely listed as inhibitors; 6.6% of 94,000 active; further: on the % scale 0 is the no-effect control and ±100 the full control effect; nearly all actives have a fitted effect of over 60% in size
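HEK 293 cells at 250 cells/well were exposed to compounds by pintool transfer for 48 or 72 hr at 37 degree Celsius, 5% CO2. Viability was read as ATP-coupled luminescence with CellTiter-Glo after 10 min at room temperature.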
FLuc inh-1 – Photinus pyralis luciferase inhibition; P08659; purified P. pyralis luciferase, luminescence, biochemical; Potency, µM (doses to about 115 µM), most hits filed as inhibitors; 2.5% of 76,000 active; AID 1347043; further: on the % scale 0 is the no-effect control and ±100 the full control effect; nearly all actives have a fitted effect of over 65% in size
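FLuc 10nM, D-luciferin 10uM, ATP 10uM, Mg acetate 10mM, Tris acetate pH 7.5, Tween/BSA; cpd qHTS; enzyme added last; CCD luminescence.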
NPR1 antag – blocks ANP-stimulated signaling of human Npr1 receptor. HEK293 hNpr1 GloSensor cGMP, ANP-stimulated luminescence. P16066. Potency, µM (titrated, usually from 46.3 µM), for the others: top-dose activity change, negative = inhibition, usual class: inhibitors. 1.6% of 76,000 active; calls by dose curve; further: on the % scale 0 is the no-effect control and ±100 the full control effect; nearly all actives have a fitted effect of over 60% in size
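Compound pre-incubated 30 min at room temperature on GloSensor-loaded HEK293 cells stably carrying hNpr1 and the pGS-40F cGMP biosensor. Stimulation uses hNppA at 0.1 nM final; luminescence is taken at baseline and 20 min post-agonist.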
GPT2 inh – inhibitors of human GPT2 alanine aminotransferase; 0.25% of 100,000 active; Potency, µM (titrated, usually from 57.7 µM), inactives show top-dose activity change, negative = inhibition, actives largely listed as inhibitors; Recombinant GPT2, coupled pyruvate oxidase/HRP Amplex Red fluorescence; further: on the % scale 0 is the no-effect control and ±100 the full control effect; nearly all actives have a fitted effect of over 60% in size
Target sequence (Q8TD30 whole entry, looked up): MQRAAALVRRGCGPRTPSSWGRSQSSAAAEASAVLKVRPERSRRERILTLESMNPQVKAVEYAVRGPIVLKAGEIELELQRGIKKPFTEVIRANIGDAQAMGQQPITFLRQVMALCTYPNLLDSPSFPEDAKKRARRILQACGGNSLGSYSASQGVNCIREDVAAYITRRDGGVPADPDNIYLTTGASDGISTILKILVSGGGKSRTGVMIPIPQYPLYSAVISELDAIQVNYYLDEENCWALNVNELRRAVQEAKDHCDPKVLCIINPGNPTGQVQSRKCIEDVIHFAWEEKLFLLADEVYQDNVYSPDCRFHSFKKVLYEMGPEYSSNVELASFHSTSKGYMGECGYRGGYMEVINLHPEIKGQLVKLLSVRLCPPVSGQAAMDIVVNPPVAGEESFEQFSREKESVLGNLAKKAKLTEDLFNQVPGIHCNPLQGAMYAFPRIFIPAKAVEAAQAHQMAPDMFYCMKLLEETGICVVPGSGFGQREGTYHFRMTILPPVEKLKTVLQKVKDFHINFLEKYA
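Fluorescence of coupled pyruvate oxidase/HRP/Amplex Red system (50uM Amplex, 30 min, dark) reports pyruvate formed by GPT2. Enzyme reaction: 10ng/uL GPT2, 2mM L-alanine, 250uM a-KG, 30 min room temperature, pH 7.5; 50uM AOA control.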
NIH3T3 tox – NIH 3T3 cell cytotoxicity. NIH 3T3 viability, CellTiter-Glo ATP luminescence, 48-72 h. Potency, µM (doses to about 96.7 µM), inactives show at the highest dose activity change, negative = cytotoxicity, most hits filed as inhibitors. 4.3% of 94,000 active; further: on the % scale 0 is the no-effect control and ±100 the full control effect; nearly all actives have a fitted effect of over 55% in size
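First NIH 3T3 cells are plated at 400 cells/well; next compound is pinned in; then plates incubate 48 or 72 hr at 37 °C; finally CellTiter-Glo is added and luminescence read after 10 min.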
FLuc SDR -ATP – binders stabilizing firefly luciferase, without ATP | shares compounds with FLuc inh-1 | Purified FLuc-C-HiBiT, Nano-Glo HiBiT luminescence, no ATP | Potency, µM (doses to about 32.7 µM), without a hit: at the highest dose activation (signal gain), most hits filed as activators | 7.8% of 1,300 active | AID 1963318; further: nearly all actives have a fitted effect of over 55% in size
FLuc SDR ATP – binders stabilizing firefly luciferase, plus ATP | shares compounds with FLuc inh-1 | purified FLuc-C-HiBiT + ATP, HiBiT complementation luminescence | Potency, µM (doses to about 32.7 µM), inactives show top-dose activation (gain of signal), most hits filed as activators | 8.7% of 1,300 active | AID 1963319;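 further: signal reports ligand binding via conformational change of the enzyme rather than luciferase catalysis; % of control where 0% means no effect; nearly all actives have a fitted effect of over 55% in size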
FLuc inh-2 – firefly luciferase enzyme inhibition; shares compounds with FLuc inh-1; purified FLuc-C-HiBiT enzyme, luciferin luminescence; Potency, µM (top dose mostly 32.7 µM), for inactives: at the highest dose activity change, negative = inhibition, most hits filed as inhibitors; 42% of 1,300 active; AID 1963320; further: on the % scale 0 is the no-effect control and ±100 the full control effect; nearly all actives have a fitted effect of over 70% in size
Active calls of the source: *; i = inactive; ? = inconclusive; · = not tested or not shown; [ ] = another dose, or the depositor's remark. Shown are actives, neighbours in structure and some others; about 10% of the full set was active somewhere. Unless noted, the call rests on the fitted dose curve; in most records, active means well fitted curve in the direction sought with a large enough effect; inconclusive means small, poorly fitted or top-dose-only effect, or another doubt; inactive means no such curve, though single readings can be large; an effect the other way counts as inactive or inconclusive. Potency means the concentration at half of the fitted maximal effect.

SMILES	HEK293 tox	FLuc inh-1	NPR1 antag	GPT2 inh	NIH3T3 tox	FLuc SDR -ATP	FLuc SDR ATP	FLuc inh-2
COc1cccc(F)c1-c1ccc(COc2ccc3c(cnn3CCC(=O)O)c2)cc1	?	25.1µM*	-8.4%[70.6 µM]	-17.3%[88.5 µM]	?	16.2%[49.3 µM]	10.1%[49.3 µM]	?
Cc1ccc(-c2ncc3c(n2)OCCN(Cc2ccc(F)cc2F)C3=O)cc1	-21.7%[172 µM]	3.16µM*	?	0.0%[88.5 µM]	?	12.2%[49.3 µM]	10.9%[49.3 µM]	-4.0%[49.3 µM]
Cc1nn2c(c1-c1ccnn1C(C)C)N(C(=O)C(C)C)CCC2	i	i	4.9%[70.6 µM]	-10.2%[88.5 µM]	?	·	·	·
Cc1cc2nc(-c3cccc(NC(=O)COc4ccc(C(C)C)cc4)c3)oc2cc1C	·	·	·	·	·	28.3%	?	?
CCCc1ccc(-c2nc(C3CCOC3)no2)cc1 (centres undefined)	?	1.12µM*	?	-0.4%	-21.2%	14.9%	?	7µM*
CC(C)n1cc2cc(C(=O)Nc3ccc4c(c3)OCCO4)sc2c1	35.5µM*	14.1µM*	?	i	-14.6%	22.9%	17.1%	9.89µM*
CS(=O)(=O)N(C1CC1)C1CCOC2(CCN(C(=O)Nc3ccccc3)CC2)C1 (centres undefined)	-3.4%	i	3.3%	i	-6.1%	·	·	·
CCC(=O)Nc1cc2nn(-c3ccc(C)cc3)nc2cc1C	·	·	·	·	·	?	?	0.394µM*
Oc1c(Br)cc(Br)cc1-c1nc2ccccc2s1	·	·	·	·	·	9.8%	7.9%	?
CN1CCCCCCN(Cc2cn(C)c3ccccc23)[C@H]2CCC[C@H]2C1=O	?	i	-10.6%	i	?	·	·	·
O=C1[C@@H]2C[C@@H](O)CN2C2(CN(Cc3ccccn3)C2)C(=O)N1Cc1ccccc1	i	i	6.2%[70.6 µM]	-1.7%[88.5 µM]	1.2%[174 µM]	·	·	·
COc1cccc(-c2nc(-c3ccc(C(=O)O)cc3)no2)c1	·	·	·	·	·	?	0.881µM*	0.785µM*
COc1ccccc1NC(=O)Nc1cccc(-c2ccc(N3CCOCC3)nn2)c1	?	1.41µM*	?	3.9%	?	?	?	3.13µM*
N#Cc1ccc(C(=O)Nc2ccccc2-c2nc3ccccc3s2)c(F)c1	·	·	·	·	·	14.3%	9.4%	2.2%
CC(C)c1noc([C@@H]2C[C@@H](O)CN2Cc2cc3ccccc3o2)n1	-24.8%[172 µM]	i	-0.8%[70.6 µM]	-10.1%[88.5 µM]	-4.1%[174 µM]	·	·	·
O=C(Nc1cccnc1)c1nc2c(o1)CCN(Cc1nccs1)CC2	·	·	·	·	·	24.5%[49.3 µM]	16.8%[49.3 µM]	?
O=C(c1ccc(F)cc1)N1CCn2c(nnc2C2CC2)C1	-1.5%[172 µM]	i	2.2%[70.6 µM]	-6.6%[88.5 µM]	-22.3%[138 µM]	11.9%[49.3 µM]	8.7%[49.3 µM]	1.5%[49.3 µM]
CC1(NC(=O)C2CC2)CN(Cc2nc(-c3cccc(F)c3)cs2)C1	?	2.82µM*	25.1µM*	0.1%[88.5 µM]	-19.8%[138 µM]	?	18.9%[49.3 µM]	?
O=C1c2cnc(-c3ccc(Cl)cc3)nc2OCCN1CC1CC1	·	·	·	·	·	24.3%[49.3 µM]	?	4.04µM*
COc1ccc(C(=O)Nc2ccc(-c3nc4ccccc4s3)cc2C)cc1Cl	·	·	·	·	·	10.3%	7.9%	-3.7%
COc1ccccc1Nc1ccnc(N2CCC(C(=O)NCc3ccccc3)CC2)n1	?	·	·	i	?	·	·	·
CC1CCc2nc3ncn(Cc4ccc(Cl)cc4)c(=O)c3cc2C1 (centres undefined)	·	·	·	·	·	16.2%	12.7%	-8.5%
Cc1ccncc1-c1c(C)nn2c1N(C(=O)c1cccc(Cl)c1)CCC2	-24.7%[172 µM]	i	-0.4%[70.6 µM]	3.1%[88.5 µM]	?	·	·	·
Cc1ccc(N2CCN(c3nc(C(=O)O)cs3)CC2)cc1	-2.4%	1.41µM*	-16.3%	-0.8%	-5.7%	12.6%	?	1.97µM*
O=C(NC1CCCC1)N1c2ccccc2CC1c1noc(C2CCOCC2)n1 (centres undefined)	?	5.01µM*	-28.3%	-8.9%	-17.1%	23.3%	18.5%	?
SMILES	HEK293 tox	FLuc inh-1	NPR1 antag	GPT2 inh	NIH3T3 tox	FLuc SDR -ATP	FLuc SDR ATP	FLuc inh-2
Cc1noc(C)c1S(=O)(=O)N1CCC2(CC1)CC(C(=O)N1CCOCC1)N(C)C2 (centres undefined)	-15.4%	i	1.8%	i	-14.7%	·	·	·
Cc1ccc(-n2ncc3c(N4CCCC(C)C4)ncnc32)cc1C (centres undefined)	·	·	·	·	·	3.51µM*	1.24µM*	0.157µM*
Fc1ccc(Cc2cn3cc(-c4ccccc4)nc3s2)cc1	·	·	·	·	·	?	?	0.442µM*
Cc1cn2nc(C(=O)Nc3ccc(C(=O)N4CCCC4)cc3)cc2c(=O)[nH]1	?	7.94µM*	4.7%	i	?	?	?	9.89µM*
CCOc1ccc(NC(=O)C2CCN(c3cnn(Cc4ccccc4)c(=O)c3)C2)cc1 (centres undefined)	-22.1%	i	?	i	-28.0%	·	·	·
CN1CCOc2nc(-c3cccc(OC(F)(F)F)c3)ncc2C1=O	?	3.16µM*	?	-7.2%[88.5 µM]	?	20.7%[49.3 µM]	?	?
O=C(NC1CCCN(c2cc(-c3ccc(Cl)cc3)[nH]n2)C1)c1ccc2ncccc2c1 (centres undefined)	?	1.78µM*	?	-17.2%	?	10.5%	7.6%	4.95µM*
CCOc1ccccc1CNC(=O)c1noc(-c2ccc(F)cc2)n1	?	i	-10.1%	i	-25.2%	·	·	·
Cc1ccc(/C=C/c2nc3ccccc3n2S(=O)(=O)c2cccc(Cl)c2)cc1	·	·	·	·	·	0.556µM*	0.7µM*	0.124µM*
CC1CCC(NC(=O)c2noc(-c3ccccc3F)n2)CC1 (centres undefined)	-27.2%	8.91µM*	-10.4%	?	-21.4%	15.3%	19.0%	?
O=C(c1scc2c1OCCO2)N1Cc2ccccc2C(O)C1 (centres undefined)	-9.5%	i	-0.5%	2.1%	-5.2%	·	·	·
O=C(O)c1ccc(-c2noc(-c3cccc(F)c3)n2)cc1	·	·	·	·	·	17.4%	?	4.95µM*
CN(C)c1cccc(C(=O)NC2CCN(c3cc(-c4ccc(Cl)cc4)[nH]n3)CC2)c1	?	7.08µM*	?	-13.2%	31.6µM*	12.1%	9.89µM*	6.24µM*
OCC1(CC2CC2)CCCN(c2nc(-c3ccccc3)no2)C1 (centres undefined)	?	14.1µM*	-3.5%	i	?	10.9%	12.5%	-12.2%
